Values without a mark were called inactive. Records with an inconclusive call do not appear. Activity calls are given as the source filed them. Unless noted, the call rests on the fitted dose curve; in most records, active means well fitted curve in the direction sought with a large enough effect in the repeat runs; inconclusive means weak or mixed curves; inactive means no such curve, though single readings can be large; an effect the other way counts as inactive or inconclusive.

Test [1] is described as follows: qHTS assay for small molecule agonists of the p53 signaling pathway (AID 651631; calls by dose curve; further: nearly all actives have a fitted effect of over 15% in size). In a few lines: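 Testing took place in human colorectal HCT-116 cells with stable p53RE-driven beta-lactamase. After 16 h of compound exposure at 37 °C, a FRET substrate was added and fluorescence recorded 2 h later.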
A short description of test [2]: qHTS assay for small molecules that induce genotoxicity in human embryonic kidney cells expressing luciferase-tagged ATAD5 (AID 651632). Further: nearly all actives have a fitted effect of over 15% in size. In a few lines:
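Luminescence read-out: after 16 hr compound exposure at 37C, ATAD5-luciferase HEK293T cells received Amplite, 30 min RT, then CCD imaging. A rise in signal marks genotoxic stress.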

A short description of test [3]: qHTS assay for small molecule agonists of the p53 signaling pathway - cell viability (AID 651633; calls by dose curve; further: series mostly up to about 83 µM; nearly all actives have a fitted effect of over 30% in size). In a few lines:
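p53RE-bla cells, seeded at 4,000 per well and rested 5 h at 37 C/5% CO2, received compounds in DMSO for 16 h at 37 C. CellTiter-Glo was then added, and luminescence was read after 30 min at room temperature to gauge cytotoxicity.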

Test [4] in a line: qHTS assay for small molecules that induce genotoxicity in human embryonic kidney cells expressing luciferase-tagged ATAD5 - cell viability (AID 651634; calls by dose curve; further: nearly all actives have a fitted effect of over 25% in size). In short, it runs like this:
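HEK293T ATAD5-luc cells, 2,000/well; compound 15.5 hr, 37C/5% CO2; CellTiter-Fluor 30 min, 37C; fluorescence read.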

The nature of test [5]: qHTS assay for small molecule disruptors of the mitochondrial membrane potential - cell viability (AID 720634; calls by dose curve;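 further: human HepG2 liver cancer cells; series mostly up to about 83 µM; nearly all actives have a fitted effect of over 20% in size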). In a few lines: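 Luminescence from CellTiter-Glo (ATP content) gave viability in HepG2 cells, read in the same wells as the MMP dye assay after 1 hr compound exposure at 37 C.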
A short description of test [6]: qHTS assay for small molecule disruptors of the mitochondrial membrane potential (AID 720635). Further: potency means the concentration at half of the fitted maximal effect. In a few lines: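 HepG2 cells (2,000/well) attached overnight at 37C, then took compound for 1 hr at 37C, 5% CO2. Mito-MPS dye was added for 30 min; fluorescence was read at 490/535 nm (monomers) and 540/590 nm (aggregates).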
Test [7] is described as follows: qHTS assay to test for compound auto fluorescence at 590 nm (red) in HepG2 cells (AID 720674). In a few lines:
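Rose Bengal sodium served as the red fluorophore standard. HepG2 monolayers (overnight attachment, MEM with 10% FBS) were exposed to test compounds for 1 hr at 37 C and read at Ex 540/Em 590 nm.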

The nature of test [8]: qHTS assay to test for compound auto fluorescence at 535 nm (green) in HepG2 cells (AID 720675).
Test [9] can be described thus: qHTS assay to test for compound auto fluorescence at 460 nm (blue) in HEK293 cells (AID 720678). In short, it runs like this: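 Measured: blue fluorescence (Ex 405/Em 460 nm) of compound-treated HEK293 cells, incubated overnight at 37C with 5% CO2 and scaled to triamterene equivalents.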
The nature of test [10]: qHTS assay to test for compound auto fluorescence at 590 nm (red) in HEK293 cells (AID 720679). In a few lines: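 Using HEK293 cells at 2,000 per well, the screen added 23 nL of each compound after cell attachment and incubated overnight (37C, 5% CO2). The plate reader then captured red-label fluorescence, Ex/Em 540/590nm.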
Test [11] in a line: qHTS assay to test for compound auto fluorescence at 535 nm (green) in HEK293 cells (AID 720680).
Test [12] is described as follows: qHTS assay to test for compound auto fluorescence at 460 nm (blue) in HEK293 cell free culture (AID 720681). In short, it runs like this: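 Test compounds were pinned into cell-free culture medium (DMEM with 10% FBS) and fluorescence was read directly at Ex/Em 405/460 nm. Signals were expressed as fluorescence equivalents of triamterene, with DMSO vehicle as control.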

Test [13] can be described thus: qHTS assay to test for compound auto fluorescence at 535 nm (green) in HEK293 cell free culture (AID 720682). In a few lines: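 DMEM + 10% FBS, cell-free; cpd or DMSO pinned in; Ex485/Em535 read; output as fluorescein-equivalent signal.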
Test [14] can be described thus: qHTS assay to test for compound auto fluorescence at 590 nm (red) in HEK293 cell free culture (AID 720683). In short, it runs like this: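 Tox21 10K library compounds were pinned into cell-free DMEM with 10% FBS and fluorescence was read at excitation 540 nm. Activity is expressed as Rose Bengal sodium equivalency.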
A short description of test [15]: qHTS assay to test for compound auto fluorescence at 590 nm (red) in HepG2 cell free culture (AID 720684). In short, it runs like this:
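Ex 540 / Em 590 nm read of compound in cell-free MEM (10% FBS). Rose Bengal sodium reference.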

Test [16] is described as follows: qHTS assay to test for compound auto fluorescence at 460 nm (blue) in HepG2 cell free culture (AID 720685). In a few lines:
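Cell-free plates of MEM plus 10% FBS received 23 nL compound or DMSO vehicle; blue-channel (405/460 nm) intensity scored against triamterene as reference fluorophore.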

Test [17] in a line: qHTS assay to test for compound auto fluorescence at 535 nm (green) in HepG2 cell free culture (AID 720686).
The nature of test [18]: qHTS assay to test for compound auto fluorescence at 460 nm (blue) in HepG2 cells (AID 720687). In short, it runs like this:
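Cells (2,000/well in MEM with 10% FBS) attached overnight at 37 C, then were exposed to compound or DMSO for 1 hr at 37 C, 5% CO2. Fluorescence read at Ex/Em 405/460 nm, expressed as triamterene-equivalent signal.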

Test [19] has as its target Glucocorticoid receptor (Homo sapiens) (UniProt P04150). Briefly: qHTS assay to identify small molecule agonists of the glucocorticoid receptor (GR) signaling pathway (AID 720691; active means well fitted activation curve with a large enough effect in the signal ratio in the repeat runs, not every such curve was filed as active; the % refers to the signal ratio). In a few lines: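 HeLa GR-bla reporter line; cells pre-incubated 4 h, compound in DMSO 18 h at 37 C; LiveBLAzer B/G FRET substrate 2 h RT; fluorescence intensity read-out.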

Chain of Glucocorticoid receptor (Homo sapiens) (P04150 whole entry, looked up): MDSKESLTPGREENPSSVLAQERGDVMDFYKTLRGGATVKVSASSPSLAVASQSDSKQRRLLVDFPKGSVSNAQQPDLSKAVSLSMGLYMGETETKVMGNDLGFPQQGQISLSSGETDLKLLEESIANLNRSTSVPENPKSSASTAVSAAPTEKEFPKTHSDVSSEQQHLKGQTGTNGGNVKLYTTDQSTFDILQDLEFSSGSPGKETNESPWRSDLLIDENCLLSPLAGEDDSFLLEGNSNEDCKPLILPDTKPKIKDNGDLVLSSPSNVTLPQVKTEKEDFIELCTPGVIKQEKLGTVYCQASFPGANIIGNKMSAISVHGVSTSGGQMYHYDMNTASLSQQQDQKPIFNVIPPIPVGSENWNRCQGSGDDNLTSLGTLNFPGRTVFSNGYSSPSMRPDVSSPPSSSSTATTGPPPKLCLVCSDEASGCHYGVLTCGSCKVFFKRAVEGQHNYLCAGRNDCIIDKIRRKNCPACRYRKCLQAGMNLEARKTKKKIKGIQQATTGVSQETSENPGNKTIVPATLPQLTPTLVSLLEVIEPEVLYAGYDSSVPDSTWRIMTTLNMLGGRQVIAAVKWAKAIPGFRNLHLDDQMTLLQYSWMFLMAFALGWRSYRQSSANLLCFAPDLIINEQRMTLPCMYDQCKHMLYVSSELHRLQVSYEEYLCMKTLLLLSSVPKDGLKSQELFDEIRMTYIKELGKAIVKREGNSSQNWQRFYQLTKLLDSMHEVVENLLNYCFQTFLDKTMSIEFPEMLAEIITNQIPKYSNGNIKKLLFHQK

Take `CC1=C2[C@H]3OC(=O)[C@@H](C)[C@@H]3CC[C@@]2(C)C=CC1=O`: the Potency entry in test [1], in test [3], in test [4], in [5], in [6] and in [19] was “inactive” throughout. Also, the call in test [2], in [7], in test [8], in [9], in [10] and in test [11] was inactive. In addition, the outcome in [12], in [13], in test [14], in [15], in test [16] and in test [17] was inactive. For the same compound, in [18], the outcome was inactive.
Turning to `CC(C)NCC(O)c1ccc([N+](=O)[O-])cc1` (stereo not drawn), the Potency entry in test [1], in test [3], in test [4], in test [5], in test [6] and in test [19] was “inactive” in each case. In addition, the compound was classed as inactive in test [2], in test [7], in test [8], in test [9], in test [10] and in test [11]. Further, the outcome in test [12], in test [13], in test [14], in [15], in test [16] and in [17] was inactive. In test [18], the call was inactive.
For the compound `ClC(Cl)(Cl)Cl`, the Potency entry in [1], in test [3], in test [4], in [5] and in test [6] was “inactive” throughout. The compound was called inactive in test [2], in test [7], in test [8], in test [9], in [10] and in test [11]. The compound was called inactive in test [12], in [13], in test [14], in [15], in [16] and in test [17]. The compound was called inactive in [18].
Turning to `C=CCc1cc(OC)c2c(c1)OCO2`, the Potency entry in test [1], in [3], in [4], in [5], in [6] and in test [19] was “inactive” throughout. Also, the compound was called inactive in [2], in test [7], in test [8], in test [9], in [10] and in test [11]. The compound was called inactive in test [12], in test [13], in [14], in test [15], in [16] and in test [17].
Regarding `C=CC1(C)OC(=O)N(c2cc(Cl)cc(Cl)c2)C1=O` (stereo not drawn), the Potency entry in test [1], in test [3], in test [4], in [5] and in [19] was “inactive” throughout. In addition, the compound was called inactive in [2], in test [7], in test [8], in test [9], in test [10] and in test [11]. Also, the call in [12], in test [13], in test [14], in test [16] and in test [18] was inactive. Also, the Potency in [6] was 54.5 µM (active).
As for `CCN(CC)CCOC(=O)C(O)(c1ccccc1)c1ccccc1`, the Potency result in test [1], in test [3], in test [4], in test [5], in test [6] and in test [19] was “inactive” throughout. The compound was called inactive in test [2], in test [7], in test [8], in test [9], in test [10] and in test [11]. Moreover, the call in test [12], in test [13], in test [14], in test [15], in test [16] and in [17] was inactive. Further, in test [18], the call was inactive.
Consider `[P]#[In]`, for which the Potency entry in test [1], in [3], in test [4], in [5] and in [19] was “inactive” in each case. Moreover, the outcome in [2], in test [7], in [8], in test [9], in test [10] and in test [11] was inactive. The call in test [12], in [13], in [14], in [15], in test [16] and in test [17] was inactive. Moreover, in test [18], the call was inactive.

Values taken from PubChem BioAssay (Tox21).
